According to PubChem BioAssay (Tox21):
Where “and” joins values, the source holds several entries; their conditions need not be identical. Equal values may be shown once. Records with an inconclusive call do not appear. A call without a number means that no potency is given here. Where a structure was tested more than once in an assay, its records may differ in their call. Calls of active or inactive are those of the source. Unless noted, calls follow the shape of the dose curve; as a rule, active = well fitted curve in the direction sought with a large enough effect in the repeat runs; inconclusive = weak or mixed curves; inactive = no such curve, though single readings can be large; an effect the other way counts as inactive or inconclusive.

Legend:
[1] = Human pregnane X receptor (PXR) small molecule agonists, qHTS cell viability counter screen (AID 1346977); also: nearly all actives have a fitted effect of over 50% in size
Outline: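 HepG2 cells stably carrying the PXR-Luc reporter are cultured with 5% charcoal-stripped FBS and treated with compounds for 24hr. CellTiter-Fluor is added at 23hr and fluorescence is read after 1hr.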

[2] = Caspase-3/7 induction in HepG2 cells by small molecules, qHTS assay (AID 1346978); also: nearly all actives have a fitted effect of over 15% in size
Outline: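 Caspase-3/7 induction was measured by Caspase-Glo 3/7 luminescence (30 min, room temperature) after a 17 hr compound exposure of wild-type HepG2 cells seeded at 2,000 per well and pre-incubated 5 hr.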

[3] = Caspase-3/7 induction in CHO-K1 cells by small molecules, qHTS cell viability counter screen (AID 1346979); also: nearly all actives have a fitted effect of over 35% in size; also: potency is read from the fitted curve at half-maximal effect
Outline: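 Seeding: 1,500 CHO-K1 cells/well. Rest: 5hr, 37C. Treatment: compounds in DMSO, 16hr. Read: CellTiter-Fluor, 1hr, fluorescence.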

[4] = Caspase-3/7 induction in CHO-K1 cells by small molecules, qHTS assay (AID 1346980); also: nearly all actives have a fitted effect of over 15% in size
Outline: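 Luminescent Caspase-Glo 3/7 read (30min, room temperature) quantified apoptosis induction. Cells were wild-type CHO-K1, treated with compound for 17hr at 37 C and 5% CO2.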

[5] = Caspase-3/7 induction in HepG2 cells by small molecules, qHTS cell viability counter screen (AID 1346981); also: series mostly up to about 92 µM; nearly all actives have a fitted effect of over 30% in size
Outline: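 Counter screen for cytotoxicity: HepG2 exposed 16 hr to compounds, then CellTiter-Fluor viability signal (fluorescence, 1 hr reagent incubation).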

[6] = biological target: Acetylcholinesterase (Homo sapiens) (UniProt P22303); experiment: Acetylcholinesterase (AChE) small molecule antagonists: colormetric cell-based qHTS assay (AID 1347395; calls by dose curve; also: nearly all actives have a fitted effect of over 30% in size)
Outline: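 Quantitative HTS in attached SH-SY5Y cells: 30 min compound exposure, then 90 min with acetylthiocholine and DTNB at 37 C; colour from thiocholine reports AChE activity.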

[7] = biological target: Acetylcholinesterase (Homo sapiens) (UniProt P22303); experiment: Acetylcholinesterase (AChE) small molecule antagonists: enzyme-based qHTS assay (AID 1347397; calls by dose curve; also: nearly all actives have a fitted effect of over 55% in size); conditions: Potency: AChE enzyme activity inhibition; outcome: AChE enzyme activity inhibition
Outline: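 rhAChE 50 mU/mL (dispensed) + cpd or DMSO, 30 min RT; add DTNB/acetylthiocholine cocktail, 10 min RT; colorimetric thiocholine readout. qHTS, 1536-well format.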

[8] = biological target: Acetylcholinesterase (Homo sapiens) (UniProt P22303); experiment: Acetylcholinesterase (AChE) small molecule antagonists: fluorescence cell-based qHTS assay (AID 1347398; calls by dose curve; also: nearly all actives have a fitted effect of over 50% in size); conditions: Potency: AChE activity; outcome: AChE activity
Outline: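 Read-out is Thiolite Green fluorescence at Ex/Em = 490/520 nm, formed by reaction with thiocholine released when cellular AChE in SH-SY5Y cells hydrolyzes acetylthiocholine. Compounds were preincubated 30 min at 37 C before substrate.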

[9] = biological target: Acetylcholinesterase (Homo sapiens) (UniProt P22303); experiment: Acetylcholinesterase (AChE) small molecule antagonists: enzyme-based qHTS assay with human liver microsomes (AID 1347399; calls by dose curve; also: nearly all actives have a fitted effect of over 60% in size); conditions: Potency: qHTS inhibition; outcome: qHTS inhibition
Outline: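 Recombinant human AChE (50 mU/mL in the enzyme mix) and human liver microsomes (0.25 mg/mL final) were preincubated with compound and NADPH (0.25 mg/mL final) for 30 min at 37 C. Acetylthiocholine/DTNB was then added; thiocholine was read colorimetrically after 10 min at room temperature.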

[10] = biological target: Cytochrome P450 2C9 (Homo sapiens) (UniProt P11712); experiment: Cytochrome P450 Family 2 Subfamily C Member 9 (CYP2C9) small molecule antagonists: luciferase reporter qHTS assay (AID 1671198); also: nearly all actives have a fitted effect of over 50% in size; also: potency is read from the fitted curve at half-maximal effect
Outline: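 Enzyme-substrate mix preincubated with compound 10 min at room temperature; reaction started with NADPH regeneration solution, 1 h 37C. Luminescent luciferin product read after 20 min detection reagent.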

[11] = biological target: Cytochrome P450 1A2 (Homo sapiens) (UniProt P05177); experiment: Cytochrome P450 Family 1 Subfamily A Member 2 (CYP1A2) small molecule antagonists: luciferase reporter qHTS assay (AID 1671199); also: nearly all actives have a fitted effect of over 50% in size; also: potency is read from the fitted curve at half-maximal effect
Outline: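 Signal from luciferin formed by CYP1A2 from a proluciferin substrate is read as luminescence, expressed in relative luminescence units. Compounds sit with enzyme 10 min, NADPH-driven reaction runs 1 h, all at room temperature.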

[12] = biological target: Voltage-gated inwardly rectifying potassium channel KCNH2 (Homo sapiens) (UniProt Q12809); experiment: Human Ether-a-go-go-Related Gene (hERG) channel small molecule antagonists: fluorescence cell-based qHTS assay (AID 1671200)
Outline: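 First, 1000 cells per well are seeded and cultured overnight at 37 C. Next, FluxOR II dye is loaded for 1 h at room temperature, protected from light. After 10 more minutes, stimulus is added and fluorescence is read.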

[13] = biological target: Cytochrome P450 3A4 (Homo sapiens) (UniProt P08684); experiment: Cytochrome P450 Family 3 Subfamily A Member 4 (CYP3A4) small molecule antagonists: luciferase reporter qHTS assay (AID 1671201); also: nearly all actives have a fitted effect of over 50% in size; also: potency is read from the fitted curve at half-maximal effect
Outline: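 Enzyme and proluciferin substrate are mixed with test chemicals for 10 min, then NADPH regeneration system drives turnover for 1 h at room temperature. A detection reagent halts the reaction; luminescence after 20 min gives relative activity.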

[14] = biological target: Cytochrome P450 2D6 (Homo sapiens) (UniProt P10635); experiment: Cytochrome P450 Family 2 Subfamily D Member 6 (CYP2D6) small molecule antagonists: luciferase reporter qHTS assay (AID 1671196); also: nearly all actives have a fitted effect of over 50% in size; also: potency is read from the fitted curve at half-maximal effect
Outline: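 Inhibition of CYP2D6 was gauged by loss of luminescence, since light produced tracks the luciferin generated from a proluciferin substrate. A 10 min room-temperature preincubation preceded 1 h NADPH-supported turnover.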

[15] = biological target: Cytochrome P450 2C19 (Homo sapiens) (UniProt P33261); experiment: Cytochrome P450 Family 2 Subfamily C Member 19 (CYP2C19) small molecule antagonists: luciferase reporter qHTS assay (AID 1671197); also: nearly all actives have a fitted effect of over 65% in size; also: potency is read from the fitted curve at half-maximal effect
Outline: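 Relative luminescence units recorded 20 min after the detection reagent stopped a 1 h, 37C CYP2C19 reaction on proluciferin substrate, which was started by NADPH regeneration following 10 min room-temperature compound preincubation; ketoconazole positive control.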

[16] = biological target: Nuclear receptor subfamily 1 group I member 2 (Homo sapiens) (UniProt O75469); experiment: Human pregnane X receptor (PXR) small molecule agonists, qHTS assay (AID 1346982); also: nearly all actives have a fitted effect of over 35% in size; also: potency is read from the fitted curve at half-maximal effect
Outline: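 Luminescence (ONE-Glo, 30 min RT) after 24 hr compound exposure of PXR-Luc HepG2 cells; cells rested 5 hr post-plating in 5% charcoal-stripped FBS medium.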

[17] = biological target: Nuclear receptor subfamily 1 group I member 2 (Rattus norvegicus) (UniProt Q9R1A7); experiment: Rat pregnane X receptor (rPXR) activation by small molecules, qHTS assay (AID 1346983); conditions: rPXR luciferase reporter cells, One-Glo luminescence, 24 h; stronger effect = higher value; also: nearly all actives have a fitted effect of over 20% in size
Outline: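 Luminescent readout (One-Glo luciferase, 30 min room temperature) followed 24 hr compound treatment at 37 C of rPXR cells plated 2,000 per well and preincubated 5hr; qHTS format with compounds delivered in DMSO.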

[18] = biological target: Nuclear receptor subfamily 1 group I member 2 (Homo sapiens) (UniProt O75469); experiment: CYP3A4 induction through human pregnane X receptor (PXR) by small molecules, qHTS assay (AID 1346984); also: nearly all actives have a fitted effect of over 40% in size
Outline: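 DPX-2 reporter cells; 24h cpd, 37C; Luciferin-IPA 3uM final x3h; One-Glo 30 min RT; lumi read.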

[19] = biological target: Nuclear receptor subfamily 1 group I member 2 (Homo sapiens) (UniProt O75469); experiment: Human pregnane X receptor (PXR) activation by small molecules, qHTS assay (AID 1346985); also: nearly all actives have a fitted effect of over 40% in size; also: potency is read from the fitted curve at half-maximal effect
Outline: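 DPX-2 cells (HepG2 co-transfected with a PXR response element and a CYP3A4-promoter luciferase construct) were seeded at 2,000 per well, rested 5 hr at 37C, then exposed to DMSO-dissolved compounds for 24 hr. Activation was read as luciferase luminescence.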

Sequence of Acetylcholinesterase (Homo sapiens) (P22303 whole entry, looked up): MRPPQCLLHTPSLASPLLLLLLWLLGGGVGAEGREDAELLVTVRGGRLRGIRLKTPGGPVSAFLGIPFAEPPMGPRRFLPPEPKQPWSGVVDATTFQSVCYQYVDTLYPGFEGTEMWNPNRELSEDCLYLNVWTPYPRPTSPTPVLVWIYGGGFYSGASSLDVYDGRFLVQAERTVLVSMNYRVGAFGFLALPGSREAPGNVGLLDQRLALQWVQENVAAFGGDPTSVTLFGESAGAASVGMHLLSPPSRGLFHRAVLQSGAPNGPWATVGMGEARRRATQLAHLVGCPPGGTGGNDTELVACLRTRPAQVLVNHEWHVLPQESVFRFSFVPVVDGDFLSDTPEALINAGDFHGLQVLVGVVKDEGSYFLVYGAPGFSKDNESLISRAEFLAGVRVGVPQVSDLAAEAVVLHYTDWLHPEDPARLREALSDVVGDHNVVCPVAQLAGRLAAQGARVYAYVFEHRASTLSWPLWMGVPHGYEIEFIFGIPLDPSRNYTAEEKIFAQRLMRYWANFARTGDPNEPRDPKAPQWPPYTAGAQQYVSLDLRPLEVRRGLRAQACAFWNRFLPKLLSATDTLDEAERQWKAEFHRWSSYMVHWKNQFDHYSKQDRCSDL
Sequence of Cytochrome P450 1A2 (Homo sapiens) (P05177 whole entry, looked up): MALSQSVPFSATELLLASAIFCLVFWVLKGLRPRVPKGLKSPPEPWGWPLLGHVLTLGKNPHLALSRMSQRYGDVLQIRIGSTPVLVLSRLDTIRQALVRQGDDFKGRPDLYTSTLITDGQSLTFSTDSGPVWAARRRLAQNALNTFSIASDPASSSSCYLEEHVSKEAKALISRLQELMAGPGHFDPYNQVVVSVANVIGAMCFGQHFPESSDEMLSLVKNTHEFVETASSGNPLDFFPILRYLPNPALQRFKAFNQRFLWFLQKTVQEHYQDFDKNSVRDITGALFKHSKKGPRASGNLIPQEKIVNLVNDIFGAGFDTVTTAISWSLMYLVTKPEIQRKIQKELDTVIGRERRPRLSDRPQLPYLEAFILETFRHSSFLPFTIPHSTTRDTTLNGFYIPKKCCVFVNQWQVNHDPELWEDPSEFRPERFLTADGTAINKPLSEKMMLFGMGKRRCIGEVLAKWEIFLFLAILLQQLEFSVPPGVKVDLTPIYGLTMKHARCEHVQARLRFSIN
Sequence of Nuclear receptor subfamily 1 group I member 2 (Homo sapiens) (O75469 whole entry, looked up): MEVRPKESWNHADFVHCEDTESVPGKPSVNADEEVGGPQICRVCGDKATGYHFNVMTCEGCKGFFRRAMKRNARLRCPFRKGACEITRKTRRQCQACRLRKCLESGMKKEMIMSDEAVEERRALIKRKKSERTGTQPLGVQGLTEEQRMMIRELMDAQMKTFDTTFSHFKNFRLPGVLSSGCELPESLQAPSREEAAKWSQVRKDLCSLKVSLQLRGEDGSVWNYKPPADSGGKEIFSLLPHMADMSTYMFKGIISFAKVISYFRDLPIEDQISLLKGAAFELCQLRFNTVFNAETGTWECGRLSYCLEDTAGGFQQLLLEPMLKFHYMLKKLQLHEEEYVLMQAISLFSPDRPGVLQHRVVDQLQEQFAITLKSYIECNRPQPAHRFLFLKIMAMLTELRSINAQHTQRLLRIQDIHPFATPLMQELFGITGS
Sequence of Cytochrome P450 2C9 (Homo sapiens) (P11712 whole entry, looked up): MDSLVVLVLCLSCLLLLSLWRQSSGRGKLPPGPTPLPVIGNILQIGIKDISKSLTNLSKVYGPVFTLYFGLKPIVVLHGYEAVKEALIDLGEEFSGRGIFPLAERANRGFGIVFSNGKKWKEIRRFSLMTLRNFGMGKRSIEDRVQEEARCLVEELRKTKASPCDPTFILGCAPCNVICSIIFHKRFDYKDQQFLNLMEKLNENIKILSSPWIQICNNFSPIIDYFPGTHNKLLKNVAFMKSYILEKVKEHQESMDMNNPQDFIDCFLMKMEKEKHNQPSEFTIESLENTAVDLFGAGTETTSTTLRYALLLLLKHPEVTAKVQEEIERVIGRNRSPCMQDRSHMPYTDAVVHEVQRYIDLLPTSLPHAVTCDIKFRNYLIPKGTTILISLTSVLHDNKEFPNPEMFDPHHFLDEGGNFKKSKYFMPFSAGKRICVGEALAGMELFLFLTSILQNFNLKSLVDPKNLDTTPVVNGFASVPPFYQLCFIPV
Sequence of Cytochrome P450 2D6 (Homo sapiens) (P10635 whole entry, looked up): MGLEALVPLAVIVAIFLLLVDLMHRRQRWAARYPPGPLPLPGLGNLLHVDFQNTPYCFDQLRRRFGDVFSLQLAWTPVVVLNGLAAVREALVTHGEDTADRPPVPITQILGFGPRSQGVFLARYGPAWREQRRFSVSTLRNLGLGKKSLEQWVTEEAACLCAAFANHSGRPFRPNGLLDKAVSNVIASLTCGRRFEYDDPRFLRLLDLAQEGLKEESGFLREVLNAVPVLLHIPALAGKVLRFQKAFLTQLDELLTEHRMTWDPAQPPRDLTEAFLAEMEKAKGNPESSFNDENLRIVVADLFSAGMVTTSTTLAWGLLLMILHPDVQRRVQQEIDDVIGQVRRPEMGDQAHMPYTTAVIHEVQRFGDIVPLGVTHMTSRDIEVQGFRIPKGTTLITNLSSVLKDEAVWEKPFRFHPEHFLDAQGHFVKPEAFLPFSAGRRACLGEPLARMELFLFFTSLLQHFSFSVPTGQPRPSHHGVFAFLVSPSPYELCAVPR
Sequence of Voltage-gated inwardly rectifying potassium channel KCNH2 (Homo sapiens) (Q12809 whole entry, looked up): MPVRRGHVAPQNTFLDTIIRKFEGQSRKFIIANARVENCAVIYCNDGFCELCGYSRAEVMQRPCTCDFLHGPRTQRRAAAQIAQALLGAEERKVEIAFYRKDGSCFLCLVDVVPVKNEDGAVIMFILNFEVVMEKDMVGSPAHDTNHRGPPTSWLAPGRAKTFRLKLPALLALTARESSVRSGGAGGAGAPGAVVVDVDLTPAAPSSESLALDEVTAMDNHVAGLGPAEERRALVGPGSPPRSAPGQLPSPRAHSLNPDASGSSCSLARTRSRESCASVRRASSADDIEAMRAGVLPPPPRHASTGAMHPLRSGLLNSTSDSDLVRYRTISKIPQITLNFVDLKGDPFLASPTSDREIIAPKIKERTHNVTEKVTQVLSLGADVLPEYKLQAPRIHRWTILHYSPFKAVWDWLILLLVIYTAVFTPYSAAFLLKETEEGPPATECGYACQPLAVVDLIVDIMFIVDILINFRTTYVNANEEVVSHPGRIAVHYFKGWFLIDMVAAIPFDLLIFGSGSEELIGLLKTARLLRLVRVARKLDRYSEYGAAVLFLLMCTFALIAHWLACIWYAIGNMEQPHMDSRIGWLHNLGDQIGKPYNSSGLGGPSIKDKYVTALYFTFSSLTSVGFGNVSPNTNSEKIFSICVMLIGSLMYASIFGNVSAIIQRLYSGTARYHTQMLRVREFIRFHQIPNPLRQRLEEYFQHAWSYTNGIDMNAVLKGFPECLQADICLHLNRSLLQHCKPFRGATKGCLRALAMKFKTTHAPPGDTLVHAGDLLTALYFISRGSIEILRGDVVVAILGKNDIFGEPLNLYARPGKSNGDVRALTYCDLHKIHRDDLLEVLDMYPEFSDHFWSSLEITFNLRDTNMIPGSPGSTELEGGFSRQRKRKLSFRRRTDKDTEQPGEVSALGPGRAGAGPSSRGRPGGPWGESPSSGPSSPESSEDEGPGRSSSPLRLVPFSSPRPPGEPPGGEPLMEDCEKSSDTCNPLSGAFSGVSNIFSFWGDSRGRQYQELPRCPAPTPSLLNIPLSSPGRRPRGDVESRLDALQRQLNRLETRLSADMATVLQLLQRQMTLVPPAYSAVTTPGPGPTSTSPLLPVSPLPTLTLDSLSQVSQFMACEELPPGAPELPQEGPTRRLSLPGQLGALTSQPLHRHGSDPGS
Sequence of Cytochrome P450 2C19 (Homo sapiens) (P33261 whole entry, looked up): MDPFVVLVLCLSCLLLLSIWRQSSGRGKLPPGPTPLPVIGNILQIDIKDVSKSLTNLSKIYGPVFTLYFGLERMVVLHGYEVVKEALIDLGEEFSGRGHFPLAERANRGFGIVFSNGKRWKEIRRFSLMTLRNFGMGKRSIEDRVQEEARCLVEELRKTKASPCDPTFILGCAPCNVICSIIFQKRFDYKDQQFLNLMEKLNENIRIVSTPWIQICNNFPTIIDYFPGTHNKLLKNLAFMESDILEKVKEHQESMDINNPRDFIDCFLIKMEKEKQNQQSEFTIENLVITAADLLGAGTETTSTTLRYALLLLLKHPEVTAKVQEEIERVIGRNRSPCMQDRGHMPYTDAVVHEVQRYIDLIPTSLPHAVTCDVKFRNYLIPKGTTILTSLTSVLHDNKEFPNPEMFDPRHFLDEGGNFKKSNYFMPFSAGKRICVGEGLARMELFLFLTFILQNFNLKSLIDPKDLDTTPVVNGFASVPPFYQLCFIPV
Sequence of Cytochrome P450 3A4 (Homo sapiens) (P08684 whole entry, looked up): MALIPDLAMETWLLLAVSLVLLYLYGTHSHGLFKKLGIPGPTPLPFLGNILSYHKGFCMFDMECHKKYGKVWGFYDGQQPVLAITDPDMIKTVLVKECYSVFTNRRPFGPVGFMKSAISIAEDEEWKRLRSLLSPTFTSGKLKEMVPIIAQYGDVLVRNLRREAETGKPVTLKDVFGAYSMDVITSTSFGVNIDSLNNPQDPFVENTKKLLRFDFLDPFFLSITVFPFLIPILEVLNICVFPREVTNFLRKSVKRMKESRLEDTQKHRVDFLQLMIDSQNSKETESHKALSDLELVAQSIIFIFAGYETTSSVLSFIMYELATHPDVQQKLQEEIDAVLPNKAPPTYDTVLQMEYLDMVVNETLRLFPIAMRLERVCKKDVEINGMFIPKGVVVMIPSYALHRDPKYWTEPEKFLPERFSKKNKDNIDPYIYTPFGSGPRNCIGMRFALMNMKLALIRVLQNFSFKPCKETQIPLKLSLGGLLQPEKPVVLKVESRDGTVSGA

Row | Compound | Potency [1] | Potency [2] | Potency [3] | Potency [4] | Potency [5] | Potency [6] | Potency [7] | Potency [8] | Potency [9] | Potency [10] | Potency [11] | Potency [12] | Potency [13] | Potency [14] | Potency [15] | Potency [16] | max activation [17] | outcome [18] | Potency [19]
1 | CCCSP(=S)(OCC)Oc1ccc(SC)cc1 (stereo not given) | inactive | inactive | inactive | inactive | inactive | inactive | inactive | inactive | inactive | 2.52 µM (active) | 2 µM (active) | inactive | 3.17 µM (active) |  |  |  |  |  | 
2 | CN(C)C(=O)Nc1cccc(OC(=O)NC(C)(C)C)c1 | inactive | inactive | inactive | inactive | inactive | inactive | inactive | inactive | inactive | inactive | 39.9 µM (active) | inactive | inactive | inactive | inactive |  |  |  | 
3 | COc1ccc(C(=O)c2c(C)n(CCN3CCOCC3)c3ccccc23)cc1 | inactive | inactive |  | inactive |  | inactive | inactive | inactive | inactive | 12.3 µM (active) |  | inactive |  |  |  | 9.44 µM (active) | 9.34% (inactive) | inactive | 14.1 µM (active)
4 | Oc1cccc(Cl)c1 | inactive | inactive | inactive | inactive | inactive | inactive | inactive | inactive | inactive | inactive |  | inactive | inactive | inactive |  |  |  |  | 
5 | NCCc1cc(O)c(O)cc1O | inactive | inactive |  | inactive | inactive | inactive | inactive | inactive | inactive |  | inactive | inactive | inactive |  | 9.77 µM (active) | inactive | -4.9% (inactive) | inactive | inactive
6 | c1ccc2c(c1)-c1cccc3cccc-2c13 | inactive | inactive | inactive | inactive | inactive |  |  |  |  |  |  | inactive |  |  |  |  |  |  | 
7 | O=C(Cl)OCCOCCOC(=O)Cl | inactive | inactive |  | inactive | inactive | inactive | inactive | inactive | inactive |  |  | inactive | inactive | 79.6 µM (active) |  | inactive |  |  | 
8 | FC(Cl)(Cl)C(F)(Cl)Cl | inactive | inactive | inactive | inactive | inactive | inactive |  | inactive | inactive | inactive |  | inactive | inactive | inactive | inactive |  |  |  | 
9 | C[C@]12C=CC3=C4CCC(=O)C=C4CC[C@H]3[C@@H]1CC[C@@H]2O | inactive | inactive | 60.7 µM (active) and 46.1 µM (active) | inactive | inactive | inactive |  | inactive | inactive | 35.3 µM (active) and 30.1 µM (active) | 39.7 µM (active) | inactive | 31.5 µM (active) and inactive |  |  |  |  |  | 
10 | CCNC(=O)NC(=O)/C(C#N)=N/OC | inactive | inactive | inactive | inactive | inactive | inactive | inactive | inactive | inactive |  |  | inactive | inactive | inactive |  |  |  |  | 
11 | C[N+](C)(C)CC1CO1 (stereo not given) | inactive | inactive | inactive | inactive | inactive | inactive |  | inactive | inactive | inactive |  | inactive | inactive | inactive |  |  |  |  | 
12 | CC1(C)CC(=O)CC(C)(C)N1[O] | inactive | inactive | inactive | inactive | inactive | inactive | inactive | inactive | inactive | inactive |  | inactive | inactive |  | inactive |  |  |  | 
13 | NC(=S)c1c(Cl)cccc1Cl | inactive | inactive | inactive | inactive | inactive | inactive | inactive | inactive | inactive |  | 28.3 µM (active) | inactive | 28.3 µM (active) | inactive |  |  |  |  | 
14 | C=CCSSCC=C | inactive | inactive | inactive | inactive | inactive | inactive | inactive | inactive | inactive |  |  | inactive | inactive |  | 7.96 µM (active) |  |  |  | 
